Target: Solute carrier family 2, facilitated glucose transporter member 1 (Homo sapiens) (UniProt P11166)
Assay: ST_JUDE_LEISH: Cytotoxicity at 2uM final concentration against transgenic Leishmania Mexicana promastigotes LmGLUT1 that are glucose transport deficient and complemented with the human glucose transporter GLUT1. Activity is measured by DNA content using SYBR green in vitro
Format: functional

Sequence of Solute carrier family 2, facilitated glucose transporter member 1 (Homo sapiens) (P11166 whole entry): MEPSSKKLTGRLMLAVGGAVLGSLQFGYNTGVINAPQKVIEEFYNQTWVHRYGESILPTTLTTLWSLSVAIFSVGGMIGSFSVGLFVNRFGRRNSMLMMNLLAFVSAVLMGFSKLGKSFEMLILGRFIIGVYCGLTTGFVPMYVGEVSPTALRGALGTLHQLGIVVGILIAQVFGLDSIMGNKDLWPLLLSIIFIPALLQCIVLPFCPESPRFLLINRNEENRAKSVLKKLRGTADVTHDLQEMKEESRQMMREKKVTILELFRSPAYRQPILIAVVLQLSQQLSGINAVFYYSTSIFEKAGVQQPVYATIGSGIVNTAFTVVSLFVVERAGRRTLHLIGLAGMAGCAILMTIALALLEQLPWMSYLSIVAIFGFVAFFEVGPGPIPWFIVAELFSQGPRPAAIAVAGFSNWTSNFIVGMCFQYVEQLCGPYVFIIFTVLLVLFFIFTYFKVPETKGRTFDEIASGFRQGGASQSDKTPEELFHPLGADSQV

Compared with `CC(C)c1cc(C(=O)N[C@@H](Cc2ccccc2)[C@H](O)CNC2CCCCC2)cc(N2CCCC2=O)c1`, `Cc1ccccc1C1CCN(C2CCC(NC(=O)c3cc4cc(C(C)C)ccc4[nH]3)CC2)CC1` (stereo not given) is lower in inhibition: 2.19% for the first, 1.91% for the second.

Compared with `Cc1ccc(O)cc1Nc1ccnc2ccc(C(C)(C)C)cc12`, `CN(C)CCN(C)Cc1ccc(-c2ccc3c(Nc4ccc(F)cc4Cl)ccnc3c2)o1` is higher in inhibition: -2.04% for the first, 1.3% for the second.

First: CC1(C)N=C(N)N=C(N)N1OCc1cc2ccccc2cc1CON1C(N)=NC(N)=NC1(C)C
Second: CCC(CCON1C(N)=NC(N)=NC1(C)C)c1ccc(Cl)cc1 (stereo not given)
The inhibition of the first is lower: 1.9% for the first, 4.18% for the second.

Going from `Brc1cc(Br)c2c(c1)C(NCCCNc1nc3ncccc3[nH]1)CCN2` (stereo not given) to `CCCCOc1cc2c(cc1OCC)C(C=Cc1ccc(Cl)cc1Cl)=NCC2`, the inhibition falls from 68% to 15.5%.

First: CCN1CCN(c2cc(C)c3cc(NC(=O)c4cccc(C(F)(F)F)c4)ccc3n2)CC1
Second: O=C(Nc1ccc(OC2CCN(Cc3ccccc3)CC2)c(Cl)c1)c1ccc(F)cc1
The inhibition of the first is higher: 3.14% for the first, 2.05% for the second.

Going from `CN1CCC(N(Cc2ccc(N3CCN(Cc4c[nH]c5ccc(Cl)cc45)CC3)nc2)C2CC2)CC1` to `COc1ccc(C(=O)N2CCC(CN3CCOC(c4ccccc4)(c4ccccc4)C3)CC2)cc1`, the inhibition falls from 9.81% to 0.77%.

Going from `Cc1cc(S(=O)(=O)N2CCCCC(c3ccc(C(F)(F)F)cc3)=N2)c(Cl)cc1Cl` to `CS(=O)(=O)CCNCc1cccc(-c2cc3c(Nc4ccc5c(cnn5Cc5ccccc5)c4)ncnc3s2)c1`, the inhibition falls from 3.58% to 2.62%.

`COc1ccc(/N=[N+](\[O-])c2ccccc2/[N+]([O-])=N/c2ccc(OC)cc2)cc1` was tested, and the inhibition was 1.29%.
